High-throughput results deposited in PubChem by National Center for Advancing Translational Sciences (NCATS).
HCV inh = HCV inhibition | Huh7.5.1 HCVcc-Cre infection, luciferase reporter, 44 h | Potency, µM (top dose mostly 41.8 µM), inactives show at the top dose activity change, negative = inhibition, usual class: inhibitors | 340,000 tested, 3.4% active; active = well fitted inhibition curve with a large enough effect; inconclusive = small, poorly fitted or top-dose-only effect, or another doubt; inactive = no such curve, though single readings can be large or run the other way; also: potency is read from the fitted curve at half-maximal effect; % is scaled to controls: 0 for no effect and ±100 for the full control effect
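Cells seeded at 1,000/well and cultured 4 h, then compounds added followed by HCVcc-Cre virus (~0.5 moi). After 44 h further culture, luciferase substrate was added, plates held 15 min at room temperature, and luminescence read for 15 sec.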
MARV entry inh = blocks Marburg virus binding to or entry into cells; AID 540276; Marburg virus pseudotyped entry inhibition, cell reporter; 300,000 tested, 1.8% active; Potency, µM (highest dose often 37.8 µM), without a hit: at the top dose activity change, negative = inhibition, most hits filed as inhibitors; calls by dose curve; tested in HEK293 cells; also: potency is read from the fitted curve at half-maximal effect; % is scaled to controls: 0 for no effect and ±100 for the full control effect
FMDV antiviral = foot and mouth disease virus antiviral activity. FMDV antiviral cell-based qHTS. Potency, µM (doses to about 57.9 µM), for inactives: at the highest dose activity change, negative = inhibition, hits mostly inhibitors. 410,000 tested, 1.2% active. AID 1159524; calls by dose curve; tested in HEK293T cells; also: read-out not given here; potency is read from the fitted curve at half-maximal effect; % is scaled to controls: 0 for no effect and ±100 for the full control effect; nearly all actives have a fitted effect of over 45% in size
LASV entry inh = Lassa virus entry inhibition. AID 540256. Lassa virus pseudotype entry inhibition, cell reporter. Potency, µM (top dose mostly 37.9 µM), for the others: at the top dose activity change, negative = inhibition, actives largely listed as inhibitors. 300,000 tested, 1.2% active; calls by dose curve; tested in HEK293 cells; also: potency is read from the fitted curve at half-maximal effect; % is scaled to controls: 0 for no effect and ±100 for the full control effect; nearly all actives have a fitted effect of over 50% in size
CHX counter = affects cycloheximide protein synthesis inhibition readout, counter-screen; cell reporter, cycloheximide protein synthesis inhibition counterscreen; max response, %; 300,000 tested, 12% active; in the data active = max response mostly above about 13%, no sharp cut-off; inactive = mostly below about 14%; also: read at 38.3 µM for the half of the compounds with a filed dose; 0% is about no effect
Shiga toxin inh = inhibitors of Shiga toxin in Vero cells | Vero cells, Shiga toxin protein synthesis inhibition reporter | inhibition, % at 38.7 µM | 290,000 tested, 9.2% active | AID 2315; in the data active = inhibition mostly above about 28%, no sharp cut-off; inactive = mostly below about 43%; also: 0% is about no effect
* = called active by the depositor; ? = inconclusive; · = not tested or not shown; [ ] = dose if it differs, or a comment. Compounds with a hit are over-represented: about 13% of the library has one in this group of screens.

SMILES | HCV inh | MARV entry inh | FMDV antiviral | LASV entry inh | CHX counter | Shiga toxin inh
Cc1c(Cl)cccc1-n1ncc(C(=O)N2CCOCC2)c1C1CCN(C(=O)OC(C)(C)C)CC1 | · | · | -13% | -24%[46.1 µM] | · | ·
Cc1ccc(/C=C2\SC(=S)N(CCCC(=O)Nc3ccc(O)cc3)C2=O)cc1 | -29% | 14%[46.1 µM] | -5% | ? | 18* | 39*
O=[N+]([O-])c1cccc(-c2csc(CS(=O)(=O)Cc3ccco3)n2)c1 | -7% | · | -4% | · | 16* | 10
CCc1nccn1CCC(=O)N1CCCC(N2CCN(c3ccccc3C)CC2)C1 (stereo not drawn) | ? | -24% | -10% | 1% | 6 | 10
Cc1ccc(-c2nnc(-c3ccc(Br)cc3)o2)o1 | 3% | ? | 27% | -7% | 18* | 27*
COC(=O)c1ccc(NC(=O)Cn2c([N+](=O)[O-])cnc2C)cc1 | -8% | · | -8% | · | -3 | -10
O=C1N(Cc2ccccc2)c2ccccc2C1(O)c1c[nH]c2ccccc12 (stereo not drawn) | · | -24%[46.1 µM] | -20% | -17%[46.1 µM] | · | ·
Cc1ccc(-c2noc(C3CCCN(C(=O)c4ccc(C(C)(C)C)cc4)C3)n2)o1 (stereo not drawn) | ? | -30%[46.1 µM] | ? | · | 1 | -5
Fc1ccc(/C=N/Nc2cc(N3CCOCC3)ncn2)cc1 | -9% | ? | -2% | ? | 9 | -4
Cc1ccc(C(=O)c2coc3ccc(O)c(Cl)c23)cc1 | -10% | -1% | -14% | ? | 36* | 72*
CC(=O)c1ccc(N2CCN(c3ncnc4c3cnn4-c3cc(Cl)ccc3C)CC2)cc1 | · | · | 14µM* | 0%[46.1 µM] | · | ·
CCCNC(=O)C(=O)Nc1ccc(N(C)C)cc1 | 11% | ? | 1% | 7% | 31* | 68*
N#CC(C(=O)c1ccco1)c1ccccn1 (stereo not drawn) | 11% | ? | · | 13% | 17* | 26
COc1ccc(NC2=C(Cl)C(=O)N(CCc3ccccc3)C2=O)cc1 | 11% | 13% | 49% | 16% | 26* | 53
O=C(Cn1cc([N+](=O)[O-])cn1)N1CCc2ccccc2C1 | 17% | · | -9% | · | -3 | -10
CCOc1ccc(Nc2c3ccccc3nc3ccccc23)cc1 | 4µM* | · | ? | · | 17 | 36*
COc1cc(-c2ccccc2)nc2ccccc12 | ? | 0%[46.1 µM] | -23% | -18% | 4 | 20
COCCNC(=O)C(=O)N/N=C(\C)CC(=O)Nc1cccnc1 | 15% | -15%[46.1 µM] | -13% | -10% | 13* | -2
O=C(NCc1ccncc1)C(=O)Nc1nc2ccccc2s1 | -4% | 26% | 58% | 2% | 42* | 52*
COc1cccc(NC(=O)C2(C)CCN2Cc2ccccc2OC(F)F)c1 (stereo not drawn) | · | · | -26% | · | · | ·
O=C(Nc1ccc2oc(=O)ccc2c1)c1ccc(-c2ccc(Cl)cc2)o1 | 12% | ? | -15% | -3% | -2 | 4
CC(NC(=O)c1ccco1)C(=O)OCC(=O)c1ccc(Cl)s1 (stereo not drawn) | 8% | -18%[46.1 µM] | 1% | -9%[46.1 µM] | -2 | -9
COc1cccc(C(=O)C2CCCN(Cc3cccc(-n4nc(C)cc4C)c3)C2)c1 (stereo not drawn) | 35µM* | · | ? | · | -2 | -9
COc1cc(C)ccc1NC(=O)Cc1csc(NC(=O)Nc2ccccc2OC)n1 | 8.9µM* | ? | ? | ? | · | ·
Cc1cc(SCC(=O)N2CCC(c3noc4ccc(F)cc34)CC2)nc2ccccc12 | ? | 0% | ? | 1% | -3 | 14
SMILES | HCV inh | MARV entry inh | FMDV antiviral | LASV entry inh | CHX counter | Shiga toxin inh
COc1cccc(C2=N/C(=C\N(C)C)C(=O)O2)c1 | -18% | ? | 33% | 3% | 34* | 94
Fc1ccc(-n2ncc3c(N4CCN(Cc5ccccc5)CC4)ncnc32)cc1 | · | · | -5% | 1%[46.1 µM] | · | ·
COC(=O)c1ccc(/C=C(\C#N)c2nc3ccccc3s2)cc1 | -16% | 27% | 40% | 7% | 12 | 37
Cc1ccc(/C=C/C(=O)N2CCN(S(=O)(=O)c3cccs3)CC2)o1 | 24% | · | -10% | · | 23* | -4
CC1CCC(C(C)C)C(OC(=O)C[n+]2cc(-c3ccc(Cl)cc3)n3c2CCCCC3)C1 (stereo not drawn) | -17% | ? | ? | ? | 0 | 18
O=C(c1c(F)cccc1F)N1CCCC(c2nc(-c3ccc(Cl)cc3)no2)C1 (stereo not drawn) | 11µM* | · | 1% | · | 1 | -8
COc1cc(C(=O)N2CCN(C(=O)C3COc4ccccc4O3)CC2)cc(OC)c1OC (stereo not drawn) | -6% | 19%[46.1 µM] | -12% | -6%[46.1 µM] | 35 | 10
